In PubChem BioAssay AID1159580 (chemical genetic matrix, 2015):
Among all 5,500 compounds or so, about 2,000 (36%) were called active. Inconclusive results (about 18%) are left out. Rule as the data show it: active = normalized growth mostly below about 0.91 (no sharp cut-off); inconclusive = no clear call, values can overlap the other calls; inactive = mostly above about 0.92. The list shows a part of the results.

Assay: chemical genetic growth profiling, strain panel (AID 1159580);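 also: tested at 20 µM; growth read once vehicle control cultures reached saturation at 30 °C; 1 = growth at the plate median or of vehicle wells; lower values mean less growth of the strain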
Conditions: S. cerevisiae deletion strains, growth OD

Measured: normalized growth

C=C1C(=O)[C@]23[C@H](O)[C@H]1CC[C@H]2[C@@]12CO[C@]3(O)[C@H](O)[C@@H]1C(C)(C)CC[C@@H]2O
inactive: locus YAL021C, strain ccr4, stronger effect = lower value 1.02 | locus YAL026C, strain drs2, stronger effect = lower value 0.99 | locus YAL030W, strain snc1, stronger effect = lower value 1 | locus YBL061C, strain skt5, stronger effect = lower value 0.987 | locus YBR009C, strain hhf1, stronger effect = lower value 0.948 | locus YBR023C, strain chs3, stronger effect = lower value 0.991 | locus YBR171W, strain sec66, stronger effect = lower value 0.999 | locus YBR231C, strain swc5, stronger effect = lower value 1.01 | locus YBR279W, strain paf1, stronger effect = lower value 1 | locus YCL011C, strain gbp2, stronger effect = lower value 0.983 | locus YCL016C, strain dcc1, stronger effect = lower value 0.972 | locus YCL061C, strain MRC1, stronger effect = lower value 1 | locus YCL069W, strain vba3, stronger effect = lower value 0.995 | locus YCR088W, strain abp1, stronger effect = lower value 1 | locus YDL005C, strain med2, stronger effect = lower value 1.01 | locus YDL040C, strain nat1, stronger effect = lower value 0.993 | locus YDR001C, strain nth1, stronger effect = lower value 1 | locus YDR069C, strain doa4, stronger effect = lower value 1.04 | locus YDR137W, strain rgp1, stronger effect = lower value 0.99 | locus YDR159W, strain sac3, stronger effect = lower value 1 | locus YDR195W, strain ref2 1.03 | locus YDR297W, strain sur2, stronger effect = lower value 1 | locus YDR334W, strain swr1, stronger effect = lower value 0.994 | locus YDR335W, strain msn5, stronger effect = lower value 1 | locus YDR392W, strain spt3, stronger effect = lower value 0.883 | locus YEL003W, strain gim4, stronger effect = lower value 0.992 | locus YEL037C, strain rad23, stronger effect = lower value 1 | locus YEL061C, strain CIN8 (second series), stronger effect = lower value 1 | locus YER015W, strain faa2, stronger effect = lower value 0.982 | locus YER016W, strain bim1, stronger effect = lower value 1.01 | locus YER111C, strain swi4, stronger effect = lower value 0.999 | locus YER155C, strain BEM2 (second series), stronger effect = lower value 0.984 | locus YFR010W, strain ubp6, stronger effect = lower value 0.995 | locus YGL167C, strain pmr1, stronger effect = lower value 0.995 | locus YGL173C, strain kem1, stronger effect = lower value 1 | locus YGL227W, strain vid30, stronger effect = lower value 1 | locus YGL240W, strain doc1, stronger effect = lower value 1.02 | locus YGL253W, strain hxk2, stronger effect = lower value 1.02 | locus YHR013C, strain ard1, stronger effect = lower value 1.03 | locus YHR027C, strain rpn1, stronger effect = lower value 0.986 | locus YHR030C, strain SLT2, stronger effect = lower value 1.01 | locus YHR079C, strain IRE1, stronger effect = lower value 0.992 | locus YHR142W, strain chs7, stronger effect = lower value 1.01 | locus YJL092W, strain hpr5, stronger effect = lower value 1.02 | locus YJL095W, strain BCK1 (second series), stronger effect = lower value 0.99 | locus YJL095W, strain BCK1, stronger effect = lower value 0.974 | locus YJL115W, strain asf1, stronger effect = lower value 0.988 | locus YJL129C, strain trk1, stronger effect = lower value 1.03 | locus YJL154C, strain vps35, stronger effect = lower value 1.01 | locus YJL164C, strain tpk1, stronger effect = lower value 0.972 | locus YJL166W, strain qcr8, stronger effect = lower value 1.02 | locus YJL187C, strain SWE1, stronger effect = lower value 1.02 | locus YJR066W, strain TOR1, stronger effect = lower value 0.962 | locus YKL160W, strain elf1, stronger effect = lower value 1.04 | locus YKR026C, strain gcn3, stronger effect = lower value 0.994 | locus YKR091W, strain srl3, stronger effect = lower value 0.995 | locus YLL001W, strain dnm1, stronger effect = lower value 1 | locus YLL026W, stronger effect = lower value 0.992 | locus YLL041C, strain sdh2, stronger effect = lower value 0.991 | locus YLR027C, strain aat2, stronger effect = lower value 1 | locus YLR113W, strain HOG1, stronger effect = lower value 0.94 | locus YLR221C, strain rsa3, stronger effect = lower value 0.975 | locus YLR258W, strain gsy2, stronger effect = lower value 0.994 | locus YLR262C, strain YPT6 (second series), stronger effect = lower value 1.01 | locus YLR320W, strain mms22, stronger effect = lower value 1.01 | locus YLR342W, strain FKS1, stronger effect = lower value 1.01 | locus YLR357W, strain rsc2, stronger effect = lower value 0.999 | locus YLR370C, strain arc18, stronger effect = lower value 0.973 | locus YLR384C, strain iki3, stronger effect = lower value 0.993 | locus YML120C, strain ndi1, stronger effect = lower value 0.982 | locus YMR058W, strain fet3, stronger effect = lower value 1 | locus YMR125W, strain sto1, stronger effect = lower value 1.02 | locus YMR129W, stronger effect = lower value 0.997 | locus YMR205C, strain PFK2, stronger effect = lower value 1.02 | locus YMR231W, strain pep5, stronger effect = lower value 0.994 | locus YNL071W, strain lat1, stronger effect = lower value 1.01 | locus YNL183C, strain NPR1, stronger effect = lower value 0.95 | locus YNL209W, strain ssb2, stronger effect = lower value 0.993 | locus YNL248C, strain rpa49, stronger effect = lower value 1.06 | locus YNL322C, strain KRE1 (second series), stronger effect = lower value 0.994 | locus YNR049C, strain mso1, stronger effect = lower value 0.99 | locus YOR001W, strain rrp6, stronger effect = lower value 0.964 | locus YOR070C, strain gyp1, stronger effect = lower value 0.992 | locus YOR080W, strain dia2, stronger effect = lower value 0.998 | locus YOR083W, strain WHI5, stronger effect = lower value 1.02 | locus YOR106W, strain vam3, stronger effect = lower value 1.02 | locus YOR231W, strain MKK1, stronger effect = lower value 1.02 | locus YOR265W, strain rbl2, stronger effect = lower value 0.984 | locus YOR270C, strain vph1, stronger effect = lower value 1.04 | locus YOR290C, strain snf2, stronger effect = lower value 0.996 | locus YPL051W, strain arl3, stronger effect = lower value 1.04 | locus YPL078C, strain atp4, stronger effect = lower value 1.04 | locus YPL106C, strain sse1, stronger effect = lower value 0.981 | locus YPL240C, strain hsp82, stronger effect = lower value 0.975 | locus YPL256C, strain CLN2, stronger effect = lower value 0.984
